Inhibition data for 40 molecules are collected here from ChEMBL document CHEMBL1157539, “Thousands of chemical starting points for antimalarial lead identification” (Nature, 2010).

This assay has as its system Plasmodium falciparum. The assay is described as follows: GSK_TCMDC: Inhibition of Plasmodium falciparum 3D7 in whole red blood cells, using parasite LDH activity as an index of growth. Test compounds present at 2uM. In kind it is functional.
By Inhibition is commonly meant the percentage by which the read-out fell short of the control. Low readings indicate a response near the control, high ones a response far below the control. `COc1ccc(CNCc2ccsc2)cc1-c1ccc(S(=O)(=O)NCCN2CCCC2)s1.O=C(O)C(F)(F)F` yielded an Inhibition of 100%.
Regarding `N=C(NCc1ccccc1)Nc1nc(-c2ccc(OCCCn3ccnc3)cc2)cs1`, the Inhibition was found to be 100%.
To `CC(=O)Nc1ccc(CN(C)C2CCN(c3cc(NC(=O)c4cccc(C)c4)ccn3)CC2)cc1.O=C(O)C(F)(F)F` belongs 94%; to `Cl.O=C(NC1CCC(CCN2Cc3ccc(Br)cc3C2)CC1)c1cccc(-c2cccnc2)c1` (stereo not given), 99%; to `O=C(Nc1cccc(Oc2ccccc2)c1)N[C@H]1CCN(Cc2ccc(OCCCN3CCCCC3)cc2)C1`, 100%.
To `Cc1cc(NS(=O)(=O)c2cccc(C(C)N3CCC(N4CCCC4)CC3)c2)ccc1C(C)C` (stereo not given) belongs 100%.
To `[O-][s+]1c(Cl)c(-c2ccc(Cl)cc2)c2ccc(Cl)cc21` (stereo not given) belongs 91%.
For the molecule `Cc1ccc(C(=O)Nc2ccc(C)c(OC3CCN(Cc4ccco4)C3)c2)cc1.O=C(O)C(F)(F)F` (stereo not given), the Inhibition is listed as 90%.
Turning to `CCCCN(CCCC)CCNC(=O)c1ccc(-c2nc3cc(Cl)ccc3[nH]2)c(OCC)c1`, the Inhibition worked out at 100%.
To `CN(C(=O)Nc1ccc(F)cc1)C1CCN(CCCCCNC(=O)/C=C/c2ccc(Cl)c(Cl)c2)CC1` belongs 89%; to `N#CC(c1ccc(Cl)cc1)c1ccc2c(C(F)(F)F)cc(C(F)(F)F)nc2n1` (stereo not given), 97%; to `CC(C)CNc1c2c(nc3cnn(-c4c5c(nc6cn[nH]c46)CCCC5)c13)CCCC2`, 100%.
The value for `C=Cc1sc(CNCCCNc2cc(=O)c3ccccc3[nH]2)c(C)c1Br` was 94%; that for `COc1ccc(Cl)cc1S(=O)(=O)Nc1cccc(CCN2CCC(N3CCCCC3)CC2)c1` was 100%.
The value for `Br.c1cc(Nc2nc(-c3ccc(-c4csc(Nc5ccncc5)n4)cc3)cs2)ccn1` was 100%; that for `C=CCNc1cc(-c2ccccn2)nc(-c2ccccn2)n1` was 94%; that for `NCC1CCCN1Cc1ccc(-c2ccc(-c3nc4cc(C(F)(F)F)ccc4[nH]3)s2)cc1.O=C(O)C(F)(F)F` (stereo not given) was 100%.
`COc1ccc2c(-c3ccccc3)noc2c1` gave an Inhibition of 98%.
To `Cl.O=c1cc(NCCCNC2CCOc3c(Cl)cc(Cl)cc32)[nH]c2ccccc12` (stereo not given) belongs 100%.
`CCOC(=O)N1CCN(CCCNc2c3ccccc3nc3ccccc23)CC1.Cl` returned an Inhibition of 90%.
To `Cn1cnc(CCNC(=O)c2ccc(-c3cccc(-c4nc5cc(F)ccc5[nH]4)c3)cc2)c1` belongs 100%; to `NC(=O)c1ccccc1OCC(=O)Nc1ccc(-c2cccc(-c3nc4cc(C(F)(F)F)ccc4[nH]3)c2)cc1`, 100%; to `COc1cc2nc(NCc3ccccc3)nc(NCc3ccccc3)c2cc1OC`, 100%.
To `CC(C)(C)CCN1CCC(CNC(=O)c2cc(-c3cccc(Cl)c3)cs2)C1.O=C(O)C(F)(F)F` (stereo not given) belongs 99%; to `CCOc1cc2ncnc(Nc3ccc(OCc4ccccc4Br)c(OC)c3)c2cc1OCC.Cl`, 100%.
On to `Cc1cccc(CNc2nc(C)cc(NCCC(=O)NCCOc3ccccc3)n2)c1.O=C(O)C(F)(F)F`, for which the Inhibition stood at 98%.
Molecule `O=C(O)C[C@H](NC(=O)c1cc(-c2ccc3c(c2)OCO3)no1)C(=O)O.O=C(O)C[C@H](NC(=O)c1conc1-c1ccc2c(c1)OCO2)C(=O)O` showed an Inhibition of 98%.
The value for `Br.CC(CON1C(N)=NC(N)=NC1(C)C)c1ccc(Cl)cc1Cl` (stereo not given) was 97%.
For the molecule `CCc1cn(CCOC)c2ccc(C(=O)N[C@@H](Cc3ccccc3)[C@H](O)CNC(C)(C)CCCC(C)C)cc12.O=CO`, the Inhibition was determined as 98%.
On to `COc1cc2c(cc1OC)CC(NCCCCCCNCCc1ccc(Cl)cc1)CC2.Cl` (stereo not given), for which the Inhibition was 98%.
Turning to `COc1cccc2c(N/N=C/c3ccccc3[N+](=O)[O-])cc(C)nc12`, the Inhibition is 99%.
`Cc1cc(NCCC(=O)NCCOc2ccccc2)nc(Nc2ccccc2)n1.O=C(O)C(F)(F)F` gave an Inhibition of 94%.
To `COc1ccc2nc(Nc3nc(-c4ccccn4)cs3)sc2c1` belongs 93%; to `COc1ccc(NC(=O)[C@H](Cc2ccccc2)Nc2cc(C)nc(NCCc3ccccn3)n2)cc1.O=C(O)C(F)(F)F`, 99%.
To `O=C(Nc1ccc2ccccc2n1)c1ccccc1-c1ccccc1` belongs 90%.
The value for `CO/C(=C\C=C\c1cc2cc(Cl)c(Cl)cc2[nH]1)C(=O)NCCCN1CC(C)N(C)CC1C` (stereo not given) was 92%.
For `COc1ccc2nccc([C@@H](O)CN3CCC(NC(=O)c4nc(Cl)c(Cl)c(N)c4Cl)CC3)c2c1.CS(=O)(=O)O`, the Inhibition is 87%.
Molecule `C[C@H](NC(=O)c1cc(-c2ccc(C(C)(C)C)cc2)no1)C(=O)O.C[C@H](NC(=O)c1conc1-c1ccc(C(C)(C)C)cc1)C(=O)O` showed an Inhibition of 91%.
To `Nc1ccnc(N2CCC(CCOc3cc(C(F)(F)F)nc4c(C(F)(F)F)cccc34)CC2)c1` belongs 98%; to `O=C(O)C(F)(F)F.c1cc(CN2CCN(CCN3CCOCC3)CC2)cc(-c2cccc(-c3nc4ccccc4[nH]3)c2)c1`, 100%.
